Measurements: PubChem BioAssay AID602288 (National Center for Advancing Translational Sciences (NCATS), 2012)
Inconclusive results are not listed. The source made the active and inactive calls. The call rests on the fitted dose curve; in most records, active means well fitted cell-killing curve with a large enough effect (not every such curve was filed as active); inconclusive means small, poorly fitted or top-dose-only effect, or another doubt; inactive means no such curve, though single readings can be large or run the other way.

experiment: qHTS Assay for Agonists of the Relaxin Receptor RXFP1: Cytotoxicity SAR; conditions: HEK293-RXFP1 viability, ATPLite luminescence, 72 h; series mostly up to 78.1 µM; activity change, negative = cytotoxicity: at the top concentration
Text: The relaxin hormone is involved in the variety of biological functions in normal tissues and diseases. The role of relaxin is well-established in female reproduction and parturition, mammary gland and endometrial development, maintenance of myometrial quiescence during pregnancy. Relaxin signaling through its G protein-coupled receptor (GPCR) RXFP1 results in ECM remodeling through regulation of collagen deposition, cell invasiveness, proliferation and overall tissue homeostasis. […] Recombinant human relaxin (rhRlx) is currently being tested in clinical trials as a protective agent in congestive heart failure, in treating severe preeclampsia, and as an anti-fibrotic agent in systemic sclerosis. In the primary screen, upon relaxin binding RXFP1 activation leads to the activation of adenylate cyclase (AC) via Gs. cAMP will activate PKA, which phosphorylates many signaling proteins. Thus, detection of cAMP increase is an easy and reliable indication of relaxin receptor activation. To screen for agonists of the relaxin receptor, a HEK293T cell line stably transfected with RXFP1 was used. RXFP1 activation was assayed by changes in cAMP levels as detected with a time-resolved fluorescence energy transfer (TR-FRET) cAMP detection kit. We conducted this followup assay to measure the effect of the lead candidates on cell health by measuring ATP levels (ATPLite). NIH Chemical Genomics Center [NCGC] NIH Molecular Libraries Probe Production Centers Network [MLPCN] MLPCN Grant: R03 MH085705-01A1 Assay Submitter (PI): Alexander Agoulnik
In this assay, the luciferase enzyme catalyzes the conversion of the added substrate D-luciferin to oxyluciferin and light with ATP. Thus, the emitted light is proportional to the ATP concentration. To evaluate the cytotoxic properties of the compounds, HEK293-RXFP1 cells were incubated with compounds for 72 h in growth media (DMEM 10% FBS, 1x Pen/Strep, 0.5 mg/mL G418) in 384-well format. After compound incubation, the levels of ATP in each well were measured with the addition of the ATPLite assay reagent.

Compound	activity change, negative = cytotoxicity	Potency
COCCOc1ccccc1C(=O)Nc1ccccc1C(=O)Nc1cccc(C(F)(F)F)c1	-53.3% (inactive)	
COc1ccccc1C(=O)Nc1cccc(C(=O)Nc2cccc(C(F)(F)F)c2)c1		18.8 µM (active)
CCOc1ccccc1C(=O)Nc1ccccc1CNc1cccc(S(=O)(=O)C(F)(F)F)c1	-26.1% (inactive)	
O=C(Nc1cccc(-c2ccccc2)c1)c1ccccc1NC(=O)C1CCCCC1		14.9 µM (active)
COc1ccccc1Nc1ccccc1C(=O)Nc1cccc(C(F)(F)F)c1		23.6 µM (active)
O=C(Nc1cccc(SC(F)(F)F)c1)c1ccccc1NC(=O)C1CCCCC1	-42.9% (inactive)	
O=C(Nc1cccc(Cl)c1)c1ccccc1NC(=O)C1CCCCC1		29.7 µM (active)
O=C(Nc1cccc([N+](=O)[O-])c1)c1ccccc1NC(=O)C1CCCCC1	-31.8% (inactive)	
COc1ccccc1CNc1ccccc1C(=O)Nc1cccc(C(F)(F)F)c1		23.6 µM (active)
CC(C)Oc1ccccc1C(=O)Nc1ccccc1C(=O)Nc1cccc(S(=O)(=O)C(F)(F)F)c1		9.4 µM (active)
COc1ccccc1C(=O)Nc1ccccc1C(=O)Nc1cccc(C(F)(F)F)c1	-43.3% (inactive)	
O=C(Nc1cccc(Br)c1)c1ccccc1NC(=O)C1CCCCC1	-27.7% (inactive)	
O=C(Nc1cccc(-c2ccccc2C(F)(F)F)c1)c1ccccc1NC(=O)C1CCCCC1	-39.7% (inactive)	
CCCCOc1ccccc1C(=O)Nc1ccccc1C(=O)Nc1cccc(S(=O)(=O)C(F)(F)F)c1	-59.1% (inactive)	
CCOc1ccccc1C(=O)Nc1ncccc1C(=O)Nc1cccc(S(=O)(=O)C(F)(F)F)c1		18.8 µM (active)
O=C(Nc1cccc(-c2cccc(C(F)(F)F)c2)c1)c1ccccc1NC(=O)C1CCCCC1		23.6 µM (active)
COc1ccccc1-c1ccccc1C(=O)Nc1cccc(C(F)(F)F)c1		23.6 µM (active)
O=C(Cc1ccccc1)Nc1ccccc1C(=O)Nc1cccc(C(F)(F)F)c1		47.1 µM (active)
CCCOc1ccccc1C(=O)Nc1ccccc1C(=O)Nc1cccc(S(=O)(=O)C(F)(F)F)c1		9.4 µM (active)
O=C(Nc1ccccc1C(=O)Nc1cccc(C(F)(F)F)c1)c1cccnc1	-17.2% (inactive)	

Compound	activity change, negative = cytotoxicity	Potency
COc1ccccc1C(=O)Nc1ccccc1C(=O)N(C)c1cccc(C(F)(F)F)c1		29.7 µM (active)
O=C(Nc1cccc(S(=O)(=O)C(F)(F)F)c1)c1ccccc1NC(=O)C1CCCCC1		14.9 µM (active)
CCOc1ccccc1S(=O)(=O)Nc1ccccc1C(=O)Nc1cccc(S(=O)(=O)C(F)(F)F)c1		5.93 µM (active)
O=C(NCc1cccc(C(F)(F)F)c1)c1ccccc1NC(=O)C1CCCCC1		11.8 µM (active)
CCOc1ccccc1C(=O)Nc1ccccc1C(=O)Nc1cccc(C(F)(F)F)c1	-13.9% (inactive)	
COc1ccc(C(=O)Nc2ccccc2C(=O)Nc2cccc(C(F)(F)F)c2)cc1	-49.6% (inactive)	
O=C(Nc1ccc(C(F)(F)F)cc1)c1ccccc1NC(=O)C1CCCCC1		11.8 µM (active)
O=C(Nc1cccc(C(F)(F)F)c1)c1ccccc1NC(=O)C1CCCCC1		18.8 µM (active)
O=C(Nc1cccc(C(F)(F)F)c1)c1ccccc1NC(=O)c1ccccc1OC(F)(F)F	-38% (inactive)	
Cc1ccccc1C(=O)Nc1ccccc1C(=O)Nc1cccc(C(F)(F)F)c1	-69.3% (inactive)	
Cc1cccc(NC(=O)c2ccccc2NC(=O)C2CCCCC2)c1		23.6 µM (active)
CCC(CC)C(=O)Nc1ccccc1C(=O)Nc1cccc(C(F)(F)F)c1		9.4 µM (active)
COc1ccccc1C(=O)N(C)c1ccccc1C(=O)N(C)c1cccc(C(F)(F)F)c1		59.3 µM (active)
CCOc1ccccc1C(=O)Nc1ccncc1C(=O)Nc1cccc(S(=O)(=O)C(F)(F)F)c1		2.36 µM (active)
CCOc1ccccc1-c1nc2c(C(=O)Nc3cccc(S(=O)(=O)C(F)(F)F)c3)cccc2[nH]1	3.81% (inactive)	
CC(C)Oc1ccccc1C(=O)Nc1ccccc1C(=O)Nc1cccc(C(F)(F)F)c1	-63% (inactive)	
O=C(Nc1ccccc1C(=O)Nc1cccc(C(F)(F)F)c1)c1ccccc1Cl		11.8 µM (active)
CSc1cccc(NC(=O)c2ccccc2NC(=O)C2CCCCC2)c1	-31% (inactive)	
O=C(Nc1cccc(C(F)(F)F)c1)c1ccccc1NC(=O)C1CC1	-17.1% (inactive)	
CCOc1ccccc1C(=O)Nc1cnccc1C(=O)Nc1cccc(S(=O)(=O)C(F)(F)F)c1		23.6 µM (active)
